The text below walks through data of PubChem BioAssay.

SMILES strings stand for the structures. Calls of active or inactive are those of the source. Unless noted, the rule behind the calls is not given here.

Assay [1] relates to Wnt5a (protein binding on small-molecule microarray). As to the kind of experiment: small molecules binding Wnt5a protein – biophysical, small-molecule microarray, 635/667 nm fluorescence, primary screen (AID 1142).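 Note: fluorescence read at 667 nm with signal to noise per printed feature.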 The following applies: 635 nm fluorescence, higher = more signal.
The nature of assay [2]: ATP-based viability of Huh7 replicon cells – cell-based, CellTiter-Glo luminescence, basal, 48 h, cytotoxicity control for HCV replication inhibitor project, primary screen (AID 1143).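 Note: Huh7 hepatoma cells carrying a hepatitis C replication reporter with no stimulus; test concentration not given here.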 The following applies: higher = more signal, called active from +8 up or from −8 down. A general note: A replicon is a self-replicating genome or part of one, used to study replication in cells.

Assay [3] is described as follows: Pseudomonas biofilm growth suppression – PAO1 strain, BacTiter-Glo luminescence, LB-PBS, primary screen (AID 1144). The following applies: P. aeruginosa PAO1 biofilm, 12 h, higher = more signal.
A short description of assay [4]: basal CRE-LacZ reporter activity in PC12 – cell-based, unstimulated, primary screen (AID 1145). The following applies: no forskolin, luminescence, 4.5 h, higher = more signal, called active from +8 up or from −8 down.
A short description of assay [5]: forskolin-driven CRE-LacZ activity in PC12 – cell-based, CRE-LacZ reporter, forskolin-stimulated, primary screen (AID 1146).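 Note: PC12 cells with 6xCRE LacZ reporter stimulated by forskolin 10 µM; beta-galactosidase reporter signal reflecting CREB driven transcription.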 The following applies: luminescence, 4.5 h, higher = more signal, called active from +8 up or from −8 down.
Assay [6] concerns the target Streptavidin (Streptomyces avidinii) (UniProt P22629). As to the kind of experiment: compounds binding control protein streptavidin – biophysical, small-molecule microarray, 635/667 nm fluorescence, artefact control for SMM compound annotation, primary screen (AID 1147).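 Note: signal reflects streptavidin binding to arrayed compounds as a control protein.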 To be noted: higher = more signal.
A short description of assay [7]: probe aInhba binding on compound microarray – biochemical, small-molecule microarray, 635/667 nm fluorescence, primary screen (AID 1148).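 Note: score merges 667nm spot fluorescence with signal-to-noise for antibody binding to printed compounds.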 The following applies: higher = more signal.
Assay [8] concerns the target Torsin-1A (Homo sapiens) (UniProt O14656). As to the kind of experiment: TOR1A wild-type binding on microarray – cell lysate, small-molecule microarray, lysate, 635/667 nm, primary screen (AID 1149). To be noted: COS7 hTOR1A-WT lysate, 635 nm fluorescence, higher = more signal.
For assay [9] the target is unchanged. As to the kind of experiment: torsin A mutant lysate binding on microarrays – cell lysate, small-molecule microarray, COS7 lysate, 635/667 nm fluorescence, primary screen (AID 1150).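 Note: score pools 667 nm emission and signal to noise measuring lysate protein binding.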 To be noted: COS7 hTOR1A mutant lysate, 635 nm fluorescence, higher = more signal.
In assay [10] the test system is Sonic hedgehog protein (Shh). As to the kind of experiment: Sonic hedgehog microarray binding compounds – biochemical, small-molecule microarray, 635/667 nm fluorescence, primary screen (AID 1151).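 Note: Shh protein binding to compounds spotted on small-molecule microarray slides; score combines spot fluorescence intensity with signal-to-noise across triplicate slides.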 To be noted: 635 nm fluorescence, higher = more signal.

Sequence of Torsin-1A (Homo sapiens) (O14656 whole entry, looked up): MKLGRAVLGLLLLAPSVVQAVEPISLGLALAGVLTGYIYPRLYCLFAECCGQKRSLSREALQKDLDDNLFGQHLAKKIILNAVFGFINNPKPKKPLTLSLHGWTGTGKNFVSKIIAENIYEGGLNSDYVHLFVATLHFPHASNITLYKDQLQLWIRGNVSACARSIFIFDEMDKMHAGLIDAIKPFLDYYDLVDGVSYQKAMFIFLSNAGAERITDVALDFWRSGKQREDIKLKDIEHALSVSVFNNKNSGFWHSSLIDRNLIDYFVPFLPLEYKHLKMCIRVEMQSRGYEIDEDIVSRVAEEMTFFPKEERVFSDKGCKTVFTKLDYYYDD
Sequence of Streptavidin (Streptomyces avidinii) (P22629 whole entry, looked up): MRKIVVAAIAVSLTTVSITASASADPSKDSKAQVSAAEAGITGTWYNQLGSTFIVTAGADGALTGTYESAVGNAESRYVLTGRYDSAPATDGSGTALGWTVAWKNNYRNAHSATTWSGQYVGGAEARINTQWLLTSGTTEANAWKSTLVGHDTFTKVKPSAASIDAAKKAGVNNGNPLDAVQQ

With `CCOC(=O)c1cn(C[C@H](Cc2ccccc2)NC(=O)N[C@H](CO)CCc2oc(C(C)=O)c(C(=O)OC)c2C(=O)OC)nn1`, the composite z-score in [1] was 0.0532; in [6], 0.486; in [7], -0.0762; with Torsin-1A (Homo sapiens) [8] it was 0.439; in the assay with Torsin-1A (Homo sapiens) [9] it was 0.692; in [10] it was 1.63. The z-score in assay [2] was -2.84 (inactive); in assay [3], 0.279 (inactive); in assay [4], 1.4 (inactive); in assay [5], -0.158 (inactive).

On to `COc1ccc([Si](C)(C)[C@@H]2[C@@H](CC(=O)N3Cc4ccccc4C[C@H]3CO)O[C@]3(C(=O)N(Cc4ccc(N5CCOC5=O)cc4)c4ccccc43)[C@H]2C)cc1`, for which the composite z-score is -0.0088 in assay [1]; -0.0492 in assay [6]; -0.128 in assay [7]; 0.438 in the assay with Torsin-1A (Homo sapiens) [8]; 0.702 in the assay with Torsin-1A (Homo sapiens) [9]; 1.96 in assay [10]. The z-score is -4.75 (inactive) in [2], -0.081 (inactive) in assay [3], 0.949 (inactive) in assay [4] and -0.888 (inactive) in [5].

On to `[N-]=[N+]=Nc1ccccc1[C@@H]1OC(c2ccc(OCCCO)cc2)=N[C@]1(Cc1ccccc1)C(=O)NCCN1CCOCC1`, for which the composite z-score is 0.458 in assay [1]; 1.29 in assay [6]; 0.347 in [7]; 0.612 with Torsin-1A (Homo sapiens) [8]; 1.25 in the assay with Torsin-1A (Homo sapiens) [9]; -0.368 in assay [10]. Further, the z-score in assay [2] is -5.28 (inactive); in assay [3] it was -0.528 (inactive); in assay [4] it was 0.4 (inactive); in [5], -1.37 (inactive).

In the case of `CC(=O)OCC1C2CC[C@H]3C(OCc4ccc(F)cc4C(F)(F)F)OC[C@]4(C)[C@H]3C2=C(CN4C(=O)OC(C)(C)C)[C@H](C)C1COC(C)=O` (stereo not given in full), the composite z-score in [1] is 1.21; in assay [6], 1.16; in [7], 0.196; with Torsin-1A (Homo sapiens) [8] it was -0.172; with Torsin-1A (Homo sapiens) [9], 1.67; in assay [10] it was -1.24. The z-score is -1.87 (inactive) in assay [2], -0.212 (inactive) in assay [3], 0.0075 (inactive) in [4] and 1.85 (inactive) in assay [5].

Take `COC(=O)[C@H](Cc1ccccc1)N1CC2=CCCC=C[C@@H]2[C@H]1[C@H](O)Cc1ccccc1`: the composite z-score in assay [1] was -0.0279; in [6] it was 0.916; in assay [7] it was -0.0332; with Torsin-1A (Homo sapiens) [8], -0.214; with Torsin-1A (Homo sapiens) [9] it was -0.371; in assay [10], 0.848. In addition, the z-score in assay [2] was -1.02 (inactive); in [3], 1.09 (inactive); in assay [4] it was 2.4 (inactive); in assay [5], 1.07 (inactive).

Turning to `CCCC#C[Si](O[C@H](CC)c1cn(Cc2ccccc2)nn1)(C(C)C)C(C)C`, the composite z-score in assay [1] turned out to be 0.24; in assay [6], 1.72; in [7] it was 0.0541; with Torsin-1A (Homo sapiens) [8] it was 0.732; with Torsin-1A (Homo sapiens) [9], 0.563; in [10], 1.27. Also, the z-score in assay [2] was -1.01 (inactive); in assay [3], 0.171 (inactive); in assay [4], -0.374 (inactive); in assay [5], 0.04 (inactive).

With `COCCOC(=O)N1C(=O)[C@@]2(c3cc(C#CCC(C(=O)OC)C(=O)OC)ccc31)[C@H](C(N)=O)[C@H]1C(=O)O[C@H](c3ccccc3)[C@H](c3ccccc3)N1[C@@H]2c1ccc(O)cc1`, the composite z-score in assay [1] was 0.449; in assay [6] it was -0.0413; in assay [7] it was -0.0405; in the assay with Torsin-1A (Homo sapiens) [8], 0.551; with Torsin-1A (Homo sapiens) [9], 0.919; in assay [10], 1.75. Besides, the z-score in [2] is -5.41 (inactive); in assay [3], -1.01 (inactive); in [4], -0.168 (inactive); in [5] it was -0.339 (inactive).

Turning to `O=C1C2C=CC(C(O)c3cccs3)N(Nc3ccc([N+](=O)[O-])cc3)C2C(=O)N1c1ccccc1` (stereo not given), the composite z-score was 0.0001 in assay [1]; 0.46 in assay [6]; -0.0791 in [7]; -0.236 with Torsin-1A (Homo sapiens) [8]; 0.303 with Torsin-1A (Homo sapiens) [9]; -0.441 in assay [10]. Further, the z-score was 0.0886 (inactive) in [2], 0.461 (inactive) in assay [3], -0.685 (inactive) in assay [4] and -0.275 (inactive) in [5].

`N#Cc1ccc(-c2cccc(=O)o2)cc1`: the composite z-score in [1] is 0.0017; in assay [6], 0.427; in assay [7] it was 0.085; with Torsin-1A (Homo sapiens) [8], 0.435; with Torsin-1A (Homo sapiens) [9], 0.0587; in assay [10] it was 0.458. Further, the z-score in assay [2] was 0.454 (inactive); in assay [3], -0.131 (inactive); in assay [4], -0.163 (inactive); in assay [5] it was 0.648 (inactive).

On to `CN1C(=O)C2C=CC(C(O)c3ccc(-c4ccccc4)s3)N(NC(=O)OC(C)(C)C)C2C1=O` (stereo not given), for which the composite z-score in assay [1] is -0.423; in assay [6] it was 1.38; in assay [7], 0.0069; in the assay with Torsin-1A (Homo sapiens) [8], -0.043; in the assay with Torsin-1A (Homo sapiens) [9], 0.564; in assay [10], 0.0221. Also, the z-score in [2] was 0.531 (inactive); in [3] it was 0.146 (inactive); in [4], 0.436 (inactive); in assay [5], -0.0651 (inactive).

Consider `CN(C)CCCCNC(=O)[C@H]1C[C@H]2C(=O)NCC(=O)N2[C@H]1c1ccc(O)cc1`, for which the composite z-score in assay [1] was -0.311; in assay [6], -0.761; in assay [7] it was -0.344; in the assay with Torsin-1A (Homo sapiens) [8] it was -0.0276; in the assay with Torsin-1A (Homo sapiens) [9], 1.07; in assay [10], 1.57. Besides, the z-score in assay [2] was 0.153 (inactive); in assay [3] it was 0.0384 (inactive); in [4] it was -0.943 (inactive); in assay [5], -0.489 (inactive).

For `O=C1O[C@H](Cc2ccccc2)[C@@H]2[C@H]3C=CCCC=C3CN2[C@H]1Cc1ccc(O)cc1`, the composite z-score in assay [1] was -0.311; in [6], -0.0955; in assay [7] it was 0.214; with Torsin-1A (Homo sapiens) [8] it was -0.2; in the assay with Torsin-1A (Homo sapiens) [9], -0.632; in [10], -0.282. Also, the z-score in [2] was -0.0514 (inactive); in [3], -0.818 (inactive); in assay [4] it was -0.0546 (inactive); in assay [5], 1.11 (inactive).

As for `COC(=O)[C@@]1(Cc2ccc(F)cc2)[C@H]2c3cc(C(=O)N4CCCC4)n(Cc4ccccn4)c3C[C@H]2CN1C(=O)c1ccccc1`, the composite z-score in [1] was 0.739; in assay [6], 0.498; in assay [7], 0.522; in the assay with Torsin-1A (Homo sapiens) [8], -0.578; with Torsin-1A (Homo sapiens) [9], 0.738; in assay [10], -0.138. The z-score in assay [2] is -1.56 (inactive); in [3], 0.261 (inactive); in assay [4] it was 0.966 (inactive); in assay [5], 1.35 (inactive).
